This is an account of results in PubChem BioAssay (NCI).

About 83,000 compounds went through this panel and 20% of them were active in at least one assay; those are over-represented in the sample as a whole.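 Cells were grown in 96-well plates and exposed to the test compound at a single concentration for 48 hours; results are reported as percent growth, with values below 10 considered active.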 The source made the active and inactive calls.

The experiment relates to MDA-MB-468 breast. Nature of the experiment: NCI-60 one-dose screen, 48 h (100 = growth as untreated, 0 = no growth, -100 = all killed). The note with it: 10 µM unless noted.
Take `COc1ccc(NC(=O)c2sc3nc(C)c(C(O)c4ccccc4)cc3c2N)cc1` (centres undefined): the growth was 14.1% (inactive). Regarding `CC[C@H](C)[C@@H]1NC(=O)[C@H]([C@@H](C)O)NC(=O)C(Cc2ccccc2)NC(=O)[C@@H]2CCCN2C(=O)C(C(C)C)NC(=O)C(Cc2ccccc2)NC(=O)CNC(=O)[C@@H]2CCCN2C1=O` (some centres undefined), the growth was 53% (inactive). Under `CSc1oc(C)nc1[P+](c1ccccc1)(c1ccccc1)c1ccccc1` stands -4.41% (active). In the case of `CCCCCCCC(=O)SCC/C=C/[C@@H]1CC(=O)NCc2cc(ccn2)C2=N[C@@](C)(CS2)C(=O)N[C@@H](C(C)C)C(=O)O1`, the growth is 12.2% (inactive). Under `CC(C)(C)CC(C)(C)Cc1ccc(OCCOCC[N+](C)(C)Cc2ccccc2)cc1` stands -35.3% (active); under `COc1ccc(-c2cs/c(=N\N=C\c3ccc(O)cc3O)n2/N=C/c2ccc(O)cc2O)cc1`, -23.3% (active); under `Brc1ccsc1Br`, 103% (inactive).

Consider `COc1ccc2[nH]c(C(=O)OCc3ccc4c(Cl)cc(Cl)c(O)c4n3)cc2c1`, for which the growth is -83.1% (active). Take `CC1=CSC2=NCCN12`: the growth is 118% (inactive). For the molecule `Cc1cc(Oc2ccccc2)ccc1Nc1ncnc2ccc(-c3cnc(Cl)c(NS(C)(=O)=O)c3)cc12`, the growth is -18.9% (active).

For `CN1CCC[C@@H]1CCO[C@](C)(c1ccccc1)c1ccc(Cl)cc1`, the growth was -10.5% (active).

Regarding `COc1cc2c(c(OC)c1OC)CCC(c1cccc(NC(=O)c3cccc(Cl)c3)c1)O2` (centres undefined), the growth was 60.2% (inactive). Under `Cn1c(=O)c2c(ncn2CCC(=O)Nc2ccc(F)cc2)n(C)c1=O` stands 106% (inactive); under `O=c1[nH]c(N2CCOCC2)nc2scc(-c3ccccc3)c12`, 86.2% (inactive). Take `COc1cc([C@@H]2c3cc4c(cc3[C@H](SC(=N)N)[C@H]3COC(=O)[C@H]23)OCO4)cc(OC)c1OC`: the growth was -4.2% (active). Under `O=[N+]([O-])c1ccc(-n2[nH]nnc2=S)cc1` stands 123% (inactive); under `CCOC(=O)c1c(C)nc2c(c1N)C(=O)C(=O)N2CCc1ccc(OC)c(OC)c1`, 49% (inactive). Under `CSc1nc(NCCO)c(C#N)c(-c2cccc(N)c2)n1` stands 116% (inactive); under `Cn1cc(-c2csc(-c3c[nH]c4ccc(Br)cc34)n2)c2ccnc(Cl)c21`, 14% (inactive); under `Cc1ccc(C(=O)c2ccc(C)cc2)cc1`, 91% (inactive).

Consider `CC1CCCN(CCCCCOc2ccc3oc4ccc(Cl)cc4c(=O)c3c2)C1` (centres undefined), for which the growth was 68.7% (inactive). For the molecule `CCCC(OC(C)=O)c1ccc2c(c1)OCO2` (centres undefined), the growth was 103% (inactive). For `COc1cc(/C=C/C(=O)c2cc(OC)c(OC)c(OC)c2)ccc1Oc1nc(NCCO)nc(N2CCOCC2)n1`, the growth was -20.8% (active).

For the molecule `CCCCCCC/C=C/[C@H]1O[C@]2(O)C(=O)C=C3C[C@@H](O[C@@H]4O[C@H](CO)[C@@H](O)C(O)[C@@H]4O)C[C@@H]3[C@H]2C=C1C` (some centres undefined), the growth is -3.04% (active).

In the case of `COc1cc(Cl)cc(-c2nn(-c3cccc(NC(=O)Nc4ccc(Cl)c(Cl)c4)c3)cc2-c2ccncc2)c1`, the growth is 0.718% (active). Under `CC(=O)Nc1ccc(S(=O)(=O)NC(CCC(=O)Nc2ccc(Cl)cc2)C(=O)O)cc1` (centres undefined) stands 98.8% (inactive); under `O=C(OCCCCOC(=O)n1cnc2ccccc21)n1cnc2ccccc21`, 112% (inactive); under `C=C1CC/C=C(\C)C(=O)C[C@@H]2[C@@H]1CC2(C)C`, 79.1% (inactive). Under `O=C(Nc1cccc(C(F)(F)F)c1)Nc1cccc(C(F)(F)F)c1` stands -6.39% (active); under `O=C1/C(=C/c2ccc([N+](=O)[O-])cc2)COc2ccc(O)c(O)c21`, -90.9% (active); under `CCOC(=O)c1c(-c2ccc(OC)cc2)c(C#N)c2c(C#N)c(N)nn2c1N`, 13.2% (inactive). Under `CCC(c1ccc(OC)cc1)C(CC)c1ccc(OCC[N+](C)(C)C)cc1` (centres undefined) stands 19.3% (inactive); under `Clc1ccc(-c2csc(N/N=C/c3nc4ccccc4n3C3CC3)n2)cc1`, 90.1% (inactive). For `CCCCNC(=O)Oc1ccc(/C(=C(/CC)Cc2ccccc2)c2ccc(OCCCN(C)C)cc2)cc1`, the growth is 72.9% (inactive). On to `Cc1ccc2nc3nc4ccc[nH]c4cc3c2c1`, for which the growth was -57.7% (active). For the molecule `CN1CCN(CCCOc2cccc3nc(Nc4ccc(Cl)c(C(F)(F)F)c4)ccc23)CC1`, the growth is -2.83% (active). Under `Cc1ccc(-c2cc(-c3ccc(C)cc3)nc(NCCNc3ccnc4cc(Cl)ccc34)n2)cc1` stands -93.2% (active).

For the molecule `COc1ccc(-c2ncnc3c2ncn3CC#CCCl)cc1`, the growth was 20.8% (inactive). Under `O=C1c2cc3c(cc2-c2c1c1ccc(Cl)cc1c(=O)n2CCCN1CCOCC1)OCO3` stands 31.6% (inactive).
